Screening data from PubChem BioAssay.
PKA-R1A act: activates the PKA-R1A holoenzyme complex | P00514+P68181 | PKA-R1A dissociation, Cy5-IP20 fluorescence polarization; scaled: DMSO 0%, 113 µM cGMP 100% | activation, % at 11.4 µM | actives 0.083% (n = 340,000);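 active means percent activation above the mean of all tested compounds plus 3 SD, cut at about 19% in these data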;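 further: higher means more PKAc released from R1A so a rise in polarization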
TMEM16A act: activators or potentiators of mouse TMEM16A chloride channel | B-score at 10 µM | Q8BHY3 | actives 0.3% (n = 340,000) | HEK293 TMEM16A/YFP-H148Q/I152L, iodide quench fluorescence; stronger effect = lower value | AID 623877;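 active means fluorescence-ratio B-score plate-corrected deviation score at least 3 library SD below zero, with starting fluorescence score within 5 deviations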;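 further: channel opened by trigger with iodide after compound preincubation; score built on the fluorescence ratio of max minus min over baseline; more negative score means more quench and so TMEM16A activation or potentiation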
PKA-R2B act: activators of human PKA-R2B complex; P22694+P31323; PKA-R2B holoenzyme dissociation, Cy5-IP20 fluorescence polarization; R2B truncated from residue 108, S112A mutant; 0% DMSO only, 100% 113 µM cGMP; activation, % at 11.4 µM; actives 0.079% (n = 340,000); AID 504700;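 active means activation above a cutoff set at the mean over all compounds plus 3 SD, cut at about 18% in these data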;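 further: higher means more holoenzyme dissociation and a rise in polarization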
Target sequence (P31323 whole entry, looked up, other chains not shown, the tested form may be a part): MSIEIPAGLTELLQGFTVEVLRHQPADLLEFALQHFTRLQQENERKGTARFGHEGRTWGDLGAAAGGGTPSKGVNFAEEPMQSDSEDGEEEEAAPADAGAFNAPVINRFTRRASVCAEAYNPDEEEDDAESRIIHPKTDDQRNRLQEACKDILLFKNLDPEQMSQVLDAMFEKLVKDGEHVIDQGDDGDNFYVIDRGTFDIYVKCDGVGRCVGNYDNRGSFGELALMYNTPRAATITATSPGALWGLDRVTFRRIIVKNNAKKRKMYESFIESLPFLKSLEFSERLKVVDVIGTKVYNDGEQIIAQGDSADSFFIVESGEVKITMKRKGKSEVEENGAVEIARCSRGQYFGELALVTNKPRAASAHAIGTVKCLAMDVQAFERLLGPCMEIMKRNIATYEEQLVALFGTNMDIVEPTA
ANO1 block: inhibitors of mouse TMEM16A calcium-activated chloride channel; actives 1.2% (n = 310,000); HEK293 TMEM16A/YFP iodide influx fluorescence, ionomycin; Q8BHY3; normalized B-score (activity score, 25-100; higher = stronger inhibition) at 10 µM;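 active means ratio plate-corrected score three or more library SD toward inhibition, starting fluorescence score within five deviations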;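 further: score derived from kinetic fluorescence span divided by baseline fluorescence per well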
CHT block: inhibits the human high affinity choline transporter. Q9GZV3. CHT-expressing cells, membrane potential dye, choline response; stronger effect = lower value. B-score at 10 µM. actives 0.86% (n = 310,000);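 active means B-score over 3 SD under the library average, and starting fluorescence ratio not unusually high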;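 further: choline stimulus applied at its EC90 after an EC20 pre-addition; B-score computed on integrated fluorescence ratio after choline addition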
CHT allo act: allosterically activates the human high affinity choline transporter; Q9GZV3; CHT-expressing cells, membrane potential dye, choline EC20; stronger effect = higher value; LV-AA mutant CHT in HEK293 cells; B-score at 10 µM; actives 0.49% (n = 310,000);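 active means initial fluorescence not abnormally high and integrated response B-score, plate-corrected, over 3 SD above library mean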
CHT activ conf: human CHT activation, confirmatory screen | shares compounds with CHT allo act | CHT-expressing cells, membrane potential dye fluorescence (FDSS); % of choline EC20–EC90 response window; HEK293 expressing CHT LV-AA mutant; choline added at its EC20 | activation, % at 10 µM | actives 91% (n = 2,500) | AID 504833;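 active means primary screen active, with duplicate mean activation above negative control mean plus 3 SD, cut at about 11% in these data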
HEK293 MP dye: CHT activator counter-screen hit in parental HEK293 cells; ratio readout change at 10 µM, hits read low; membrane potential dye fluorescence (FDSS); measured after EC20 choline addition; shares compounds with CHT allo act; actives 62% (n = 2,500);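 active means duplicate-averaged ratio beyond 3 SD from buffer wells, up or down, though filed actives are nearly all decreases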
* marks the source's active call; other numbers are inactive results; i = inactive; x = not tested or not shown. Hits are enriched below; roughly 2.5% of the tested compounds scored in any of these assays.

SMILES	PKA-R1A act	TMEM16A act	PKA-R2B act	ANO1 block	CHT block	CHT allo act	CHT activ conf	HEK293 MP dye
COc1ccc(/C=C/C(=O)NCC(=O)N=Nc2c(O)[nH]c3ccc([N+](=O)[O-])cc23)cc1	10	i	-10	i	i	i	x	x
CCCC[C@@H]1CNC(=O)C(=O)N1CCCc1cc(OC)c(OC)c(OC)c1	-6	i	-17	i	i	i	x	x
COc1ccccc1CNC(=O)C1CCCN(S(=O)(=O)c2cccs2)C1 (configuration not stated)	-4	i	8	i	i	i	x	x
CC1(C(=O)N2CCN(C(=O)c3ccco3)CC2)CC1(Br)Br (configuration not stated)	-6	i	1	i	i	i	x	x
CCN(CC)CCn1c(=N)n(CC(=O)c2ccc(Br)s2)c2ccccc21	x	i	x	i	i	6.4*	21*	i
COc1c(N2C[C@@H]3CCCN[C@@H]3C2)c(F)cc2c(=O)c(C(=O)O)cn(C3CC3)c12	-1	i	2	i	i	7.8*	35*	-42*
CSc1nnc2c(n1)OC(C)=Nc1ccccc1-2	-9	i	-6	i	i	i	41*	-41*
O=C(NCC1CCCO1)C1CC(=O)N(c2ccc(Cl)cc2)C1 (configuration not stated)	-5	i	0	i	i	i	x	x
Nc1nc(SCC(=O)Nc2ncc(C(F)(F)F)cc2Cl)n[nH]1	-6	i	-11	i	i	i	x	x
O=C(CNC1=NCCC1)c1ccc(Cl)cc1	-10	i	-12	i	i	i	30*	-25*
C#CCNC(=O)C1=C[C@H](c2ccccc2)[C@@H](CCCO)[C@H](OCC)O1	5	i	-3	i	i	i	x	x
O=C(NCc1ccc2c(c1)OCO2)c1cc([N+](=O)[O-])ccc1N1CCCCC1	7	i	5	i	i	9.2*	51*	i
Cc1cc(N2CCN(C(=O)c3ccco3)CC2)c2ccccc2n1	-11	i	1	i	i	6.9*	39*	-53*
CCC(C(=O)OCC(=O)Nc1cccc(C(C)=O)c1)c1ccccc1 (configuration not stated)	-2	i	-2	i	i	i	x	x
CCC(C)(C)n1nnnc1C(C(C)C)N1CCSCC1 (configuration not stated)	5	i	2	i	i	i	1	i
CN1CCN(c2nc3c(c(=O)[nH]c(=O)n3C)n2CCSc2nnnn2-c2ccccc2)CC1	6	i	2	i	i	8.2*	59*	-68*
CC(C)COP(=O)(OCC(C)C)C(Nc1ccccc1)c1ccc(F)cc1 (configuration not stated)	-6	i	-4	i	i	i	15*	i
Cc1cc(N2CCOCC2)nc(N2CCOCC2)n1	-8	i	-3	i	i	i	76*	-40*
Cc1c(C)n(CCN(C)C)c2ncnc(NCc3ccccc3)c12	-6	i	-7	i	i	i	46*	-48*
NC1=Nc2cccc3cccc1c23	10	i	-5	i	i	i	45*	-65*
CC(C)c1nc(N2CCN(C(=O)c3ccco3)CC2)c(C#N)c2c1COC(C)(C)C2	8	i	7	i	i	6.6*	23*	i
O=C(NCC(c1ccco1)N1CCN(c2ccc(F)cc2)CC1)C1CCCCC1 (configuration not stated)	-5	i	-7	i	i	i	x	x
CCN1CCS/C1=C/C=C/C1=[N+](CC)CCS1	-11	i	-11	i	i	6.9*	45*	-31*
COc1ccc(NC(=O)COC(=O)c2c3c(nc4ccccc24)CCCC3)cc1Cl	3	i	8	i	i	i	13*	i
CCSc1nc(-c2ccccc2)c(C#N)c(=O)[nH]1	-4	i	-6	i	i	i	x	x
SMILES	PKA-R1A act	TMEM16A act	PKA-R2B act	ANO1 block	CHT block	CHT allo act	CHT activ conf	HEK293 MP dye
O=C(COc1ccc(C(=O)O)cc1)Nc1cccc(C(F)(F)F)c1	-5	i	-4	i	i	i	x	x
O=C(CSc1cccs1)Nc1ccc(Cl)cc1	4	i	-9	i	i	i	x	x
CC1CCCN(c2ccc([N+](=O)[O-])cc2C(=O)c2ccccc2)C1 (configuration not stated)	-3	i	13	i	i	7.6*	27*	i
CC(C(=O)c1ccc(Br)cc1)[n+]1cccc2ccccc21 (configuration not stated)	4	i	-9	i	i	i	x	x
COc1ccc(-n2c(NC(=O)c3ccco3)c(C#N)c3nc4ccccc4nc32)cc1	4	i	4	i	i	i	x	x
Nc1c2c(nc3ccccc13)CSCC2	4	i	-5	i	i	6.3*	54*	-55*
CC(=O)COc1ccccc1OC(=O)c1ccco1	0	i	-6	i	i	i	-1	i
COc1ccc(/C(O)=C2/C(=O)C(=O)N(c3ccccn3)C2c2ccc(OC)cc2)cc1 (configuration not stated)	9	x	2	x	x	x	x	x
Cc1c(OC(C)C(=O)NC2CC(C)(C)NC(C)(C)C2)ccc2c3c(c(=O)oc12)CCC3 (configuration not stated)	-9	i	0	i	i	6.7*	43*	-52*
CC(O)c1nc2ccccc2n1CCCOc1ccccc1 (configuration not stated)	-13	i	-2	i	i	i	x	x
C[n+]1cccc(C2C(C#N)=C(N)Oc3c2ccc2ccccc32)c1 (configuration not stated)	3	i	7	i	i	i	43*	-57*
CNc1nc(-c2ccccn2)nnc1-c1ccccc1	-5	i	1	i	i	i	x	x
CCC(=O)c1ccc(OCC(O)Cn2c(C)nc3ccccc32)cc1 (configuration not stated)	3	i	-10	i	i	i	x	x
